Rango-impB inh – qHTS Assay for Inhibitors of Rango (Ran-regulated importin-beta cargo) - Importin beta complex formation; Importin subunit beta-1 (Homo sapiens), Q14974; Potency, µM (top dose mostly 92.2 µM), for inactives: at the highest dose inhibition of complex formation; Rango CFP/YFP FRET sensor + importin beta, 45 min; actives 0.031% (n = 340,000);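 note: 0% = DMSO wells and 100% = buffer wells lacking importin beta; nearly all actives have a fitted effect of over 15% in size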
Target sequence (Q14974 whole entry, looked up): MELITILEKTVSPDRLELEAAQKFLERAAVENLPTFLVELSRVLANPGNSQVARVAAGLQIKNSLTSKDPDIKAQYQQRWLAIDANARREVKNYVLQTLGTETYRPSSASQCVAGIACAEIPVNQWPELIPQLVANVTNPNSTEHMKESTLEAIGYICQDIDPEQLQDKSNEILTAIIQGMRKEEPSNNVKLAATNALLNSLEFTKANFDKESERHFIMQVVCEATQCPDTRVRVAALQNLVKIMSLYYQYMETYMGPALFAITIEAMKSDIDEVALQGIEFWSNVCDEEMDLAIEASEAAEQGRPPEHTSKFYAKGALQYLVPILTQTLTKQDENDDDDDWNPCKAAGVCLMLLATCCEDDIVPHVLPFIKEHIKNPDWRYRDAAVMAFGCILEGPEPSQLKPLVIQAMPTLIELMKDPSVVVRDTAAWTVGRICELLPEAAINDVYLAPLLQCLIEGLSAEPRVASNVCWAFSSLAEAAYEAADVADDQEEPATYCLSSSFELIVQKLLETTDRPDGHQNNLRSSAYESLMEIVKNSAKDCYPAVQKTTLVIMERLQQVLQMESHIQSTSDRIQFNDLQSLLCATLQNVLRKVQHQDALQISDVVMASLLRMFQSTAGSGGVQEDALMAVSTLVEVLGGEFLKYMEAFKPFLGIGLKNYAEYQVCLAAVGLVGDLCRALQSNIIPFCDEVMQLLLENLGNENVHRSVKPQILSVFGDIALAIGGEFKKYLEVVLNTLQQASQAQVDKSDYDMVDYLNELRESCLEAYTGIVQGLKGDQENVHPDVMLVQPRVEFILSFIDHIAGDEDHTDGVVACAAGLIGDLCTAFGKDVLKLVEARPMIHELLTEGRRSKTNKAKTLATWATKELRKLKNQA
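FRET biosensor (snurportin 1 IBB flanked by EYFP and cerulean), 50 nM, with compound 5 min, then 0.125 microM importin beta in PBS, 1 mM DTT, 0.02% Tween-20, 0.1% BSA. CFP/YFP ratio read after 45 min at room temperature; pre-read flags interference.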
Tb PFK inh-1 – qHTS Assay to Find Inhibitors of T. brucei phosphofructokinase; T. brucei PFK, ADP-Glo luminescence; Potency, µM (top dose mostly 57.5 µM), without a hit: top-dose activity, negative = inhibition, hits mostly inhibitors; actives 0.17% (n = 330,000); AID 485367, 2010; active = well fitted curve in the direction sought with a large enough effect; inconclusive = small, poorly fitted or top-dose-only effect, or another doubt; inactive = no such curve, though single readings can be large; an effect the other way counts as inactive or inconclusive;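 note: 0% = uninhibited 1x PFK enzyme wells and -100% = no-enzyme wells; nearly all actives have a fitted effect of over 60% in size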
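PFK 1.25 nM, F6P 0.5 mM, ATP 0.1 mM, 0.1 M TEA pH 8.0, 5 mM MgCl2, 0.01% Tween20, 0.1% BSA; 45 min RT. ADP-Glo readout. qHTS titration up to 57 uM; curves fitted, compounds curve-classed.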
Rango dissoc inh – qHTS Assay for Inhibitors of RanGTP induced Rango (Ran-regulated importin-beta cargo) - Importin beta complex dissociation; Snurportin-1 (Homo sapiens) + GTP-binding nuclear protein Ran (Homo sapiens) + Importin …; Biochemical FRET Rango-importin beta, RanGTP-induced dissociation; Potency, µM (highest dose often 46.1 µM), inactives show at the top dose activity change, negative = inhibition; actives 0.071% (n = 340,000); note: % of control where 0% means no effect; nearly all actives have a fitted effect of over 45% in size
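Compounds preincubate 5 min with complex of recombinant Rango and importin beta in PBS with 1 mM DTT. Ran (0.6 uM) loaded with 2 mM GTP plus 0.2 uM RCC1 starts dissociation; FRET is recorded 45 min later.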
LMNA splice mod – qHTS Assay for Modulators of Lamin A Splicing; HeLa LMNA splicing GFP/RFP minigene ratio, 48 h; Potency, µM (series often up to 46.1 µM), for inactives: at the top dose ratio change, negative = inhibition, hits mostly inhibitors; actives 0.01% (n = 200,000); active = well fitted inhibition curve with a large enough effect in the signal ratio, with a control signal flat, not every such curve was filed as active; inconclusive = small, poorly fitted or top-dose-only effect, or effect the other way, or a change in a side signal; the % refers to the signal ratio; note: % is set by controls: 0 for no effect and ±100 for the full control effect
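S3 HeLa stable clones carrying a lamin A-EGFP splicing minigene plus DsRed2 were seeded at 600 cells/well in Opti-MEM with 2% FBS, pin-dosed and incubated 48 h at 37°C. Acumen cytometry (488 nm) gave the GFP/RFP total-intensity ratio.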
BCR signal inh – qHTS Assay to Find Inhibitors of Chronic Active B-Cell Receptor Signaling; ABC-DLBCL IkBa-CBG/CBR reporter, luminescence ratio, 4 h; Potency, µM (titrated, usually from 46.1 µM), for inactives: at the top dose activity change, negative = inhibition, most hits filed as inhibitors; actives 0.05% (n = 340,000); active = well fitted inhibition curve with a large enough effect in the signal ratio, with a control signal flat, not every such curve was filed as active; inconclusive = small, poorly fitted or top-dose-only effect, or effect the other way, or a change in a side signal; the % refers to the signal ratio;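 note: plate controls were basal doxycycline-induced cells for no effect and cells given 10 µM MG132 for full effect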
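Concentration-response series (up to 46 uM) were applied to TMD8 dual-reporter cells for 4 h at 37C with doxycycline. Green/red ratio, after filter-overlap correction, defined %Activity; red signal alone was normalised to basal cells and zero luminescence.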
KinaseGlo FLuc – Counterscreen for Luciferase (Kinase-Glo TM) Inhibition. Luciferin 4-monooxygenase (Photuris pensylvanica), Q27757. Potency, µM (series often up to 38.3 µM), for the others: at the top dose activity change, negative = inhibition, hits mostly inhibitors. Kinase-Glo luciferase, ATP luminescence, 8 min. actives 0.28% (n = 200,000). AID 1379, 2008; active = well fitted curve in the direction sought with a large enough effect; inconclusive = small, poorly fitted or top-dose-only effect, or another doubt; inactive = no such curve, though single readings can be large; an effect the other way counts as inactive or inconclusive; note: % is set by controls: 0 for no effect and ±100 for the full control effect; nearly all actives have a fitted effect of over 60% in size
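Substrate mix (final 50 mM imidazole pH 7.2, 50 mM KCl, 7 mM MgCl2, 10 uM ATP, 0.01% Tween 20, 0.05% BSA) plus pin-tool compound, then Kinase-Glo detection mix; 8 min ambient, luminescence read.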
TbPFK ATP – Tb PFK orthogonal confirmatory assay using ATP depletion (Kinase-Glo Plus) as an alternative measure of Tb PFK activity: Hit Validation | shares compounds with Tb PFK inh-1 | Tb PFK enzyme, ATP depletion, Kinase-Glo Plus luminescence | Potency, µM (titrated, usually from 57.5 µM), inactives show at the highest dose inhibition | actives 47% (n = 1,100); note: nearly all actives have a fitted effect of over 60% in size
Tb PFK inh-2 – Inhibitors of T. brucei phosphofructokinase: Hit Validation; purified T. brucei PFK, ADP-Glo luminescence, 45 min; actives 41% (n = 1,100); Potency, µM (doses to about 57.5 µM), for the others: top-dose activity change, negative = inhibition, usual class: inhibitors; shares compounds with Tb PFK inh-1; active = well fitted curve in the direction sought with a large enough effect; inconclusive = small, poorly fitted or top-dose-only effect, or another doubt; inactive = no such curve, though single readings can be large; an effect the other way counts as inactive or inconclusive;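 note: plate controls were full PFK enzyme control for no effect and no enzyme control for full effect; nearly all actives have a fitted effect of over 60% in size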
The depositor's hits bear a star; ? = inconclusive; . = no result given; [ ] = dose if it differs, or a comment. Most compounds without a hit are left out; they make up all but 0.44% or so of the library. Unless noted, calls come from the whole dose curve. Potency is the fitted concentration of half-maximal effect.

SMILES | Rango-impB inh | Tb PFK inh-1 | Rango dissoc inh | LMNA splice mod | BCR signal inh | KinaseGlo FLuc | TbPFK ATP | Tb PFK inh-2
Cc1ccc(NNC(=O)Nc2ccc(Cl)cc2)nn1 | 1% | 24µM* | 6% | . | ? | . | 24µM* | ?
CN1C(=O)NC(=O)/C(=C\C=C\c2ccccc2[N+](=O)[O-])C1=O | 0% | ? | -6% | ? | ? | 1% | 2% | ?
CC1Cc2cc(/C(O)=C3/C(=O)C(=O)N(CCCn4ccnc4)C3c3cccc([N+](=O)[O-])c3)ccc2O1 (centres undefined) | 8% | 11µM* | 4% | . | -5% | . | 6.7µM* | 21µM*
COc1cccc(CN2CCNCC2)c1 | -1% | 1% | -3% | . | 0% | . | . | .
Cc1ccc(C(=O)N[C@@H](C)CN2C3=NC[C@H](Cc4ccccc4)N3C[C@H]2Cc2ccc(O)cc2)cc1Br | 0% | -9% | 0% | . | -3% | . | . | .
Cc1noc(NS(=O)(=O)c2ccc(NC(=O)CCCOc3ccc(Cl)cc3Cl)cc2)c1C | 3% | -10% | ? | 2% | -3% | 1% | . | .
CC1(C)NCCN2C(=O)CSC21 (centres undefined) | 2% | 1% | -5% | 3% | ? | 3% | . | .
C[C@H](NC(=O)C1CCN(S(=O)(=O)c2ccccc2)CC1)C(=O)NCc1ccc(Cl)c(Cl)c1 | ? | 27µM* | 5% | . | ? | . | 21µM* | ?
Nc1nc(N2CCN(c3cccc(Cl)c3)CC2)n[nH]1 | -2% | 27µM* | -11% | -9%[46 µM] | -3% | 0% | ? | -25%
S=C(NCCN1CCOCC1)N1CCN(c2cccc(Cl)c2)CC1 | 3% | ? | 10% | . | 7% | . | ? | 27µM*
CN1CCN(CCOC2c3ccccc3CSc3ccc(Cl)cc32)CC1 (centres undefined) | 6% | 4% | 17% | 0% | ? | 1% | . | .
NC1CCc2cc(O)c(O)cc2C1 (centres undefined) | -2% | 6.7µM* | -16% | ? | -13% | -2% | 2.7µM* | 2.7µM*
CCCCC/C=C\C/C=C\C/C=C\C/C=C\CCCC(N)=O | . | . | . | . | . | 0% | . | .
O=C(NP(=O)(N1CC1)N1CC1)c1cc(I)ccc1I | -3% | . | -13% | . | . | . | . | .
COc1nccnc1NS(=O)(=O)c1ccc(NCc2cc(Br)ccc2O)cc1 | 0% | ? | 32% | . | 7% | . | ? | -18%
CCCC12CN3CC(CCC)(CN(C1)C3c1ccccn1)C2=O (centres undefined) | 0% | 8% | 11% | -2% | 0% | 1% | . | .
O=C1NC(c2ccc(Cl)c([N+](=O)[O-])c2)Nc2ccccc21 (centres undefined) | 4% | 21µM* | 28% | . | 12% | -4% | 24µM* | 13µM*
O=C1NC(=O)C(=Cc2ccc3c(c2)OCO3)C(=O)N1 | . | 5% | . | . | 5% | -2% | . | .
O=c1c2ccccc2nc(-c2ccc([N+](=O)[O-])cc2)n1-c1ccccc1 | 1% | -15% | -5% | -7% | 7% | 0% | . | .
c1ccc(CCNCc2cccs2)cc1 | -2% | 2% | -5% | . | 1% | . | . | .
CC(=NCCCn1ccnc1)c1c(O)n(-c2ccccc2)c(=O)[nH]c1=O | 1% | 0% | -3% | . | -1% | . | . | .
COC(=O)c1cc(NC(=O)Nc2cccc(Cl)c2)ccc1Cl | 3% | -9% | 7% | ? | ? | 0% | . | .
O=c1cc(-c2ccccc2)oc2cc(O)c(O)c(O)c12 | -2% | 7.6µM* | -7% | . | 12% | 1% | 2.7µM* | 5.4µM*
Cc1nn(Cc2ccc(Cl)c(Cl)c2)c(C)c1NC(=O)c1cc(-c2ccco2)on1 | -4% | 4.8µM* | -17% | ? | -4% | 2% | 2.7µM* | 6µM*
Cc1ccc(C)c(OCC(=O)N2CCCN(C)CC2)c1 | 0% | 8% | 4% | -22% | ? | 1% | . | .
SMILES | Rango-impB inh | Tb PFK inh-1 | Rango dissoc inh | LMNA splice mod | BCR signal inh | KinaseGlo FLuc | TbPFK ATP | Tb PFK inh-2
COc1ccc(CCC(=O)N(C)CC(=O)Nc2ccc(Cl)c(C(F)(F)F)c2)cc1 | 1% | 0% | -3% | . | ? | . | . | .
O=C(Oc1ccc2ccccc2c1Cl)N1CCCC1 | -3% | 13% | -5% | ? | 6% | -3% | . | .
O=C(O)c1ccc(NCc2cccc(Br)c2)cc1 | ? | 21µM* | 7% | 4% | 3% | -5% | 12µM* | 24µM*
COc1cc2c(cc1/C=C/[N+](=O)[O-])OCO2 | 9% | 20% | 17% | ? | ? | 3% | . | .
O=C(CSc1nc(-c2ccc(F)cc2)nc2c1Cc1ccccc1O2)Nc1cccc(C(=O)O)c1 | -3% | ? | -5% | 7%[46 µM] | -9% | -2% | ? | ?
O=C1c2ccccc2C(=O)N1SC1CCCCC1 | -5% | ? | 0% | -4% | ? | 0% | 9.5µM* | 15µM*
O=C(NCCCN1CC1)Nc1cccc2ccccc12 | 0% | . | -8% | . | . | . | . | .
